# Measured values published in PubChem BioAssay AID1159580 (chemical genetic matrix, 2015).
# The whole screen tested about 5,500 compounds, of which about 2,000 (36%) were called active. About 18% were inconclusive and are not listed. Some of the results follow. Values without a mark were called inactive. Cut-off read from the data, not from the text of the source: active = normalized growth mostly below about 0.91 (no sharp cut-off); inconclusive = no clear call, values can overlap the other calls; inactive = mostly above about 0.92.
# Assay: chemical genetic growth profiling, strain panel (AID 1159580);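 note: tested at 20 µM; growth read once vehicle control cultures reached saturation at 30 °C; 1 = growth at the plate median or of vehicle wells; lower values mean less growth of the strain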
# Conditions: S. cerevisiae deletion strains, growth OD
smiles,measurement,setting,value
Nc1ccc(CCN2CCN(c3cccc(C(F)(F)F)c3)CC2)cc1,normalized growth,"locus YAL040C, strain CLN3, stronger effect = lower value",1.05
same,normalized growth,"locus YCL061C, strain MRC1 (second series), stronger effect = lower value",0.973
same,normalized growth,"locus YDR363W, strain ESC2, stronger effect = lower value",0.894
same,normalized growth,"locus YER002W, strain NOP16, stronger effect = lower value",1.03
same,normalized growth,"locus YGR229C, strain SMI1, stronger effect = lower value",0.501 (active)
same,normalized growth,"locus YMR307W, strain GAS1, stronger effect = lower value",1.02
same,normalized growth,"locus YNL175C, strain NOP13, stronger effect = lower value",1.02
same,normalized growth,"locus YNL197C, strain WHI3, stronger effect = lower value",1
same,normalized growth,"locus YNL224C, strain SQS1, stronger effect = lower value",1.01
same,normalized growth,"locus YOR083W, strain WHI5 (second series), stronger effect = lower value",1.02
